CF NFkB block = blocks PAF-induced NF-kB reporter in cystic fibrosis cells; AID 588850; KKLEB NF-kB-GFP reporter, GFP fluorescence overnight; hit rate 0.86% among 360,000; inhibition, % at 5 µM;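 active = at least 50% inhibition at 5 µM, scaled per plate between neutral and stimulator controls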;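 also: PAF is a Pseudomonas aeruginosa culture filtrate used as stimulus; plate controls were PAF-stimulated DMSO wells for no effect and unstimulated DMSO wells for full effect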
KKLEB cytotox = reduces viability of KKLEB cystic fibrosis airway cells | activity change (cytotoxicity), % at 5 µM | AID 602141 | hit rate 0.36% among 360,000 | KKLEB CF airway cells viability, ATPlite luminescence, overnight; hits give low values; cells stimulated with P. aeruginosa culture filtrate;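 active = corrected activity change at or below -50% at 5 µM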
Mdm2-MdmX inh = disrupts the human Mdm2-MdmX interaction; O15151+Q00987; SaOS-2 split-luciferase Mdm2/MdmX complementation, luminescence; inhibition, % at 8 µM; hit rate 3% among 330,000; AID 485346;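 active = inhibition of at least 50% at 8 µM in the primary screen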
Peg3 prom inh = Peg3 promoter activity inhibition; HeLa PEG-Prom luciferase reporter, luminescence, overnight; inhibition, % at 20 µM; hit rate 1.7% among 360,000; AID 588405;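 active = inhibition of at least 50% at 20 µM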
HSP90 inh = HSP90 refolding inhibition in rabbit reticulocyte lysate | luciferase refolding luminescence, 3 h | inhibition, % at 5.6 µM | hit rate 0.91% among 290,000;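 active = inhibition above the screen-wide mean plus 3 SD, computed separately per campaign, cut at about 16% in these data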;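 also: 0% = DMSO wells and 100% = 60 µM geldanamycin wells; inhibitors lower the luminescence because luciferase stays unfolded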
LGR2 inh = blocks bursicon-induced cAMP signaling via Drosophila LGR2 | HEK293 LGR2, CRE-luciferase, bursicon-stimulated, 4 h | inhibition, % at 9.99 µM | hit rate 0.35% among 380,000 | AID 720647;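 active = drop in luminescence signal, shown as inhibition above about 50% in the replicate tests, limit read from the data, passing the limit was not always enough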;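 also: agonist challenge used bursicon conditioned medium at about half maximal strength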
Mdm2-MdmX conf = confirmation of human Mdm2/MdmX interaction inhibitors | shares compounds with Mdm2-MdmX inh | inhibition, % at 8 µM | Mdm2-MdmX binding, luminescent assay | hit rate 55% among 10,000 | AID 489028; in the data active = inhibition above about 40%
Full FLuc ctr = counter-screen for Mdm2/MdmX inhibitors: full-length luciferase | shares compounds with Mdm2-MdmX inh | SaOS-2 full-length luciferase counterscreen, luminescence | inhibition, % at 8 µM | hit rate 77% among 6,200;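 active = mean inhibition at 8 µM reaching about 37%, which flags the compound as non-specific, limit read from the data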;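 also: p53-null SaOS-2 cells with luciferase driven by a doxycycline-inducible promoter; compound on cells about two nights before reading with doxycycline added after day one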
Starred values were filed as active, the others as inactive; . = not tested or not shown. A selection: hits, their analogues and other compounds. The true share with any hit is near 3.6%.

SMILES | CF NFkB block | KKLEB cytotox | Mdm2-MdmX inh | Peg3 prom inh | HSP90 inh | LGR2 inh | Mdm2-MdmX conf | Full FLuc ctr
COc1cc(Cl)c(C)cc1NCC(=O)Nc1cccc(S(=O)(=O)N2CCCC2)c1 | -12.1 | -18.9 | 51.4* | 15.8 | . | 4.1 | 13.6 | .
COc1ccccc1NC(=O)CN1CCC(c2nc3ccc(C)cc3[nH]2)CC1 | 16.8 | -7.4 | 15.6 | 14.5 | 0.9 | -14.6 | . | .
Cc1c(CN2CCC(C(=O)Nc3cccc(-c4cccc(Cl)c4)c3)CC2)cnn1C | 13.3 | -14.1 | 58.2* | 69.4* | -1.1 | 3.4 | 10.2 | .
C[C@H]1CCCCO[C@H](CN(C)C(=O)Cc2ccccc2)[C@@H](C)CN([C@@H](C)CO)C(=O)c2cc(NC(=O)Nc3ccc(F)cc3)ccc2O1 | . | . | . | . | . | -13.9 | . | .
COc1ccc(NC(=O)Nc2cccc3c2O[C@@H](CN(C)C(=O)Nc2ccccc2)[C@H](C)CN([C@H](C)CO)C3=O)cc1 | . | . | . | . | . | 3.4 | . | .
COc1cccc(-c2cc(=O)c3cc(NC(=O)c4ccccc4)ccc3[nH]2)c1 | 20.9 | -12.9 | 58.7* | 13.2 | -1.3 | -12.6 | 58.1* | 41.6*
CC(=O)Nc1ccc2c(c1)CCc1ccccc1-2 | -14.1 | 0.4 | -3.2 | -202.1 | -2.5 | -60.3 | . | .
Cc1cccc(OCCOC(=O)c2c(-c3ccccc3)noc2C)c1 | 25.0 | -10.2 | 54.7* | 19.1 | 1.4 | 11.7 | 38.0 | .
CN1CCN(C(=O)C[C@H]2C[C@H]3c4cc(NC(=O)Nc5ccccc5F)ccc4O[C@H]3[C@@H](CO)O2)CC1 | . | . | . | . | . | 4.2 | . | .
O=C(N/C(=C/c1cccs1)C(=O)N1CCCCCC1)c1ccccc1 | 2.6 | -11.3 | 15.3 | 3.3 | 0.5 | 2.1 | . | .
CCOC(=O)C1=C(C)NC(SC)=C(C#N)C1CC(C)C (stereo not drawn) | 1.3 | -0.3 | 54.9* | 35.0 | -0.7 | 9.4 | 62.5* | 66.0*
CC(=O)OC[C@]12CC[C@H]3[C@@](C)(CC[C@H]4C(C)(C)CCC[C@]34C)[C@@H]1C[C@H](C1=CC(=O)O[C@H]1OC(C)=O)O2 | . | . | 90.7* | . | . | . | 23.1 | .
CC(=O)NC(=S)Nc1ccccc1N1CCN(C(=O)c2ccccc2)CC1 | -14.7 | -1.6 | 9.5 | 28.1 | 0.3 | -9.8 | . | .
Cc1ccccc1OCCc1c(C)[nH]c(=S)[nH]c1=O | 25.4 | -7.1 | 54.6* | 20.4 | 1.0 | -161.8 | 62.1* | 56.2*
CC1=CC(C)(C)Nc2ccc(OC(=O)C(C)N3C(=O)c4ccccc4C3=O)cc21 (stereo not drawn) | 7.8 | -6.2 | 56.5* | -17.8 | 5.1 | . | 21.8 | .
C/C(=N/NC(=O)c1ccc(C)s1)c1cccc(NC(=O)COc2ccc(Cl)cc2C)c1 | 43.5 | -24.7 | 88.8* | -23.6 | -1.3 | . | -0.3 | .
COc1ccc(-c2nc(NC(=O)c3c(C)noc3C)sc2C)cc1 | 5.1 | -3.3 | 13.1 | 13.9 | . | -8.3 | . | .
CCN1CCN(c2ccc(S(=O)(=O)N3CCCCC3)cc2NC(=O)Cc2ccc(Cl)c(Cl)c2)CC1 | 5.4 | -2.6 | 63.9* | 18.7 | . | . | 38.0 | 79.6*
C[C@@H]1CCCCO[C@@H](CN(C)Cc2ccc3c(c2)OCO3)[C@H](C)CN([C@H](C)CO)C(=O)c2cc(NC(=O)Nc3ccccc3)ccc2O1 | . | . | . | . | . | -11.3 | . | .
C[C@@H]1CN([C@H](C)CO)C(=O)Cc2cc(NC(=O)Nc3ccccc3)ccc2O[C@@H]1CN(C)Cc1ccc2c(c1)OCO2 | 9.1 | -5.8 | 53.2* | 21.4 | . | -13.1 | 18.3 | .
C/C(=N\NC(=O)C(C)Oc1ccc([N+](=O)[O-])cc1)c1ccccn1 (stereo not drawn) | 0.7 | -9.2 | 53.9* | 44.2 | 0.8 | . | 31.6 | .
CC(C)c1cccc(O)c(=O)c1 | 17.3 | -3.8 | 86.4* | 47.7 | -1.6 | -12.4 | 74.2* | 27.6
Cc1cc(NC(=O)c2ccc(F)cc2F)n(-c2nc3ccccc3[nH]2)n1 | 12.5 | -12.8 | 65.8* | 31.0 | 0.3 | 2.3 | 39.8 | 29.6
COCCNC(=O)CSc1nc2cc(OC)c(OC)cc2c(=O)n1CCC1=CCCCC1 | -4.0 | -8.4 | . | 14.2 | 1.6 | . | . | .
COc1ccc(-c2csc(N(CCCN(C)C)C(=O)c3ccccc3C)n2)cc1 | 4.1 | 0.4 | 49.9 | 13.8 | -1.3 | 9.9 | . | .
C[C@@H]1CCCCO[C@H](CN(C)C(=O)C2CCCCC2)[C@@H](C)CN([C@@H](C)CO)C(=O)c2cc(NS(=O)(=O)c3ccc(F)cc3)ccc2O1 | . | . | . | . | . | -7.3 | . | .
CN1CCN(C(=O)c2ccccc2NC(=O)c2sc3ccccc3c2Cl)CC1 | 13.3 | -6.4 | 18.0 | 3.2 | -3.9 | 10.7 | . | .
